Results from PubChem BioAssay (EPA / NIEHS).
Active and inactive are the calls of the source. The calls were made as follows: active = hit-call score of the fitted dose curve at least 0.9, where 1 is the maximum; inactive = score below 0.9.

Assays:
[1] = read-out: Low-density lipoprotein receptor (LDLR), LDLR (gene 3949); experiment: BSK_CASM3C_LDLR: BioMAP Diversity Plus: CASM3C Assay for Low-density lipoprotein receptor (LDLR) Biomarker Activity (AID 2283045); conditions: primary human coronary artery smooth muscle cells; actives raise or lower the signal;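 also: LDLR protein level on the cell surface quantified by ELISA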
[2] = read-out: Monocyte Chemoattractant Protein-1 (MCP1), CCL2 (gene 6347); experiment: BSK_CASM3C_MCP1: BioMAP Diversity Plus: CASM3C Assay for Monocyte Chemoattractant Protein-1 (MCP1) Biomarker Activity (AID 2283046); conditions: primary human coronary artery smooth muscle cells; actives raise or lower the signal;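 also: MCP-1 level quantified by ELISA 24 h after dosing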
[3] = BSK_CASM3C_Proliferation: Cell Proliferation Assessment in the BioMAP Diversity Plus: CASM3C Assay (AID 2283047); conditions: primary human coronary artery smooth muscle cells;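 also: sulforhodamine B total protein stain as relative cell number at 560 nm; sub-confluent cells exposed 48 h before staining; fitted both ways against DMSO so gain or loss of cell number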
[4] = read-out: Monokine induced gamma interferon (MIG), CXCL9 (gene 4283); experiment: BSK_CASM3C_MIG: BioMAP Diversity Plus: CASM3C Assay for Monokine induced gamma interferon (MIG) Biomarker Activity (AID 2283048); conditions: primary human coronary artery smooth muscle cells; actives raise or lower the signal;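 also: MIG protein level measured by ELISA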
[5] = read-out: serum amyloid A (SAA), SAA1 (gene 6288); experiment: BSK_CASM3C_SAA: BioMAP Diversity Plus: CASM3C Assay for serum amyloid A (SAA) Biomarker Activity (AID 2283049); conditions: primary human coronary artery smooth muscle cells; actives raise or lower the signal;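 also: SAA protein level quantified by ELISA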
[6] = BSK_CASM3C_SRB: Viability Assessment in the BioMAP Diversity Plus: CASM3C Assay (AID 2283050); conditions: primary human coronary artery smooth muscle cells;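 also: total protein by SRB staining as cytotoxicity measure in parallel cultures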
[7] = read-out: Thrombomodulin, THBD (gene 7056); experiment: BSK_CASM3C_Thrombomodulin: BioMAP Diversity Plus: CASM3C Assay for Thrombomodulin Biomarker Activity (AID 2283051); conditions: primary human coronary artery smooth muscle cells; actives raise or lower the signal;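 also: thrombomodulin protein level measured by ELISA 24 h after dosing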
[8] = read-out: Tissue Factor, F3 (gene 2152); experiment: BSK_CASM3C_TissueFactor: BioMAP Diversity Plus: CASM3C Assay for Tissue Factor Biomarker Activity (AID 2283052); conditions: primary human coronary artery smooth muscle cells; actives raise or lower the signal;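 also: cell surface tissue factor protein level read by ELISA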
[9] = read-out: Interferon-gamma inducible Protein 10 (IP10), CXCL10 (gene 3627); experiment: BSK_hDFCGF_IP10: BioMAP Diversity Plus: hDFCGF Assay for Interferon-gamma inducible Protein 10 (IP10) Biomarker Activity (AID 2283053); conditions: primary human foreskin fibroblasts; actives raise or lower the signal
Procedure, shortened: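 Human foreskin fibroblast primary cells (hDFCGF system) were dosed with chemical and assayed at 24 h; IP-10 measured by ELISA. Activity fitted bidirectionally relative to DMSO negative control as baseline.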

[10] = read-out: Urokinase-type plasminogen activator receptor (uPAR), PLAUR (gene 5329); experiment: BSK_CASM3C_uPAR: BioMAP Diversity Plus: CASM3C Assay for Urokinase-type plasminogen activator receptor (uPAR) Biomarker Activity (AID 2283054); conditions: primary human coronary artery smooth muscle cells; actives raise or lower the signal;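 also: cell-surface uPAR protein level quantified by ELISA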
[11] = read-out: Vascular cell adhesion molecule 1 (VCAM1), VCAM1 (gene 7412); experiment: BSK_CASM3C_VCAM1: BioMAP Diversity Plus: CASM3C Assay for Vascular cell adhesion molecule 1 (VCAM1) Biomarker Activity (AID 2283055); conditions: primary human coronary artery smooth muscle cells; actives raise or lower the signal;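 also: VCAM-1 protein level quantified by ELISA on the cells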
[12] = read-out: Collagen III, COL3A1 (gene 1281); experiment: BSK_hDFCGF_CollagenIII: BioMAP Diversity Plus: hDFCGF Assay for Collagen III Biomarker Activity (AID 2283056); conditions: primary human foreskin fibroblasts; actives raise or lower the signal
Procedure, shortened: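 Human foreskin primary fibroblasts were exposed to test chemicals for 24 h, after which collagen III was quantified by ELISA. Activity was fitted bidirectionally against DMSO as negative control and baseline.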

[13] = read-out: Epidermal growth factor receptor (EGFR), EGFR (gene 1956); experiment: BSK_hDFCGF_EGFR: BioMAP Diversity Plus: hDFCGF Assay for Epidermal growth factor receptor (EGFR) Biomarker Activity (AID 2283057); conditions: primary human foreskin fibroblasts; actives raise or lower the signal
Procedure, shortened: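 Primary human foreskin fibroblasts were exposed to compound for 24 h, after which cell-surface EGFR was quantified by ELISA. Activity was fitted bidirectionally against the DMSO negative control as baseline.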

[14] = read-out: Interleukin-8 (IL8), CXCL8 (gene 3576); experiment: BSK_hDFCGF_IL8: BioMAP Diversity Plus: hDFCGF Assay for Interleukin-8 (IL8) Biomarker Activity (AID 2283058); conditions: primary human foreskin fibroblasts; actives raise or lower the signal
Procedure, shortened: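 hDFCGF human dermal fibroblasts; 24 h chemical exposure; IL-8 by ELISA; bidirectional curve fit vs DMSO baseline; gain or loss of signal scored.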

[15] = BSK_hDFCGF_Proliferation: Cell Proliferation Assessment in the BioMAP Diversity Plus: hDFCGF Assay (AID 2283059); conditions: primary human foreskin fibroblasts;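 also: curves fitted for both rise and fall of signal versus DMSO baseline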
Procedure, shortened: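 This proliferation readout used SRB total-protein staining of human foreskin fibroblasts […], normalized to DMSO with bidirectional curve fitting.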

[16] = read-out: Macrophage colony-stimulating factor (MCSF), CSF1 (gene 1435); experiment: BSK_hDFCGF_MCSF: BioMAP Diversity Plus: hDFCGF Assay for Macrophage colony-stimulating factor (MCSF) Biomarker Activity (AID 2283060); conditions: primary human foreskin fibroblasts; actives raise or lower the signal
Procedure, shortened: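 Human foreskin primary fibroblasts were treated with test chemical for 24 h, and M-CSF was then measured by ELISA. Data were fitted bidirectionally against DMSO as the negative control and activity baseline.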

[17] = BSK_hDFCGF_SRB: Viability Assessment in the BioMAP Diversity Plus: hDFCGF Assay (AID 2283061); conditions: primary human foreskin fibroblasts;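 also: cells exposed to compound for 24 h before the read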
Procedure, shortened: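 Human foreskin primary fibroblasts were treated with compound and assessed 24 h after dosing. Total protein was measured by sulforhodamine B staining (0.1% SRB after 10% TCA fixation, 560 nm read) as a cytotoxicity marker, with bidirectional fitting against DMSO baseline.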

[18] = read-out: TIMP metallopeptidase inhibitor 1 (TIMP1), TIMP1 (gene 7076); experiment: BSK_hDFCGF_TIMP1: BioMAP Diversity Plus: hDFCGF Assay for TIMP metallopeptidase inhibitor 1 (TIMP1) Biomarker Activity (AID 2283062); conditions: primary human foreskin fibroblasts; actives raise or lower the signal
Procedure, shortened: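 Primary human foreskin fibroblasts in the hDFCGF system were dosed with compound for 24 h, then TIMP-1 was measured by ELISA. Activity was fitted bidirectionally relative to DMSO control; parallel SRB staining assessed cytotoxicity.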

[19] = read-out: Monokine induced gamma interferon (MIG), CXCL9 (gene 4283); experiment: BSK_hDFCGF_MIG: BioMAP Diversity Plus: hDFCGF Assay for Monokine induced gamma interferon (MIG) Biomarker Activity (AID 2283063); conditions: primary human foreskin fibroblasts; actives raise or lower the signal
Procedure, shortened: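 ELISA read-out of MIG from primary human dermal fibroblasts 24 h post-dosing. Gain or loss of signal fitted bidirectionally, DMSO as baseline.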

[20] = read-out: Matrix Metallopeptidase 1 (MMP1), MMP1 (gene 4312); experiment: BSK_hDFCGF_MMP1: BioMAP Diversity Plus: hDFCGF Assay for Matrix Metallopeptidase 1 (MMP1) Biomarker Activity (AID 2283064); conditions: primary human foreskin fibroblasts; actives raise or lower the signal
Procedure, shortened: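 Primary human foreskin fibroblasts in the hDFCGF system were dosed with test chemical, and MMP1 was measured by ELISA 24 h later. Values come from bidirectional curve fitting against the DMSO baseline.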

Measured: AC50

ClC1(Cl)C2(Cl)C3(Cl)C4(Cl)C(Cl)(Cl)C5(Cl)C3(Cl)C1(Cl)C5(Cl)C24Cl (stereo not given)
active: [1] 1.14 µM | [15] 0.572 µM
inactive: all other assays above

CC(C)(C)CC(C)(C)c1ccc(O)cc1
active: [1] 16 µM | [2] 11.9 µM | [3] 10.1 µM | [4] 26.4 µM | [5] 10.7 µM | [6] 13.7 µM | [7] 33.8 µM | [8] 10 µM | [9] 9 µM | [10] 14.8 µM | [11] 12 µM | [12] 8.27 µM | [13] 20 µM | [14] 10.6 µM | [15] 8.07 µM | [16] 7.74 µM | [17] 9.59 µM | [18] 8.77 µM | [19] 9.02 µM | [20] 6.98 µM

O=C1C2(Cl)C3(Cl)C4(Cl)C(Cl)(Cl)C5(Cl)C3(Cl)C1(Cl)C5(Cl)C24Cl (stereo not given)
active: [1] 10.5 µM | [2] 31.3 µM | [3] 6.61 µM | [4] 34.2 µM | [5] 23.3 µM | [6] 24 µM | [7] 33.6 µM | [8] 19.3 µM | [9] 4.03 µM | [10] 18 µM | [11] 29 µM | [12] 3.46 µM | [13] 2.09 µM | [14] 14.3 µM | [15] 1.42 µM | [16] 21.9 µM | [17] 16.4 µM | [18] 30 µM | [19] 31 µM | [20] 19.3 µM
